Laboratory results as given in the supplement of paper PMC9023506.
Structures can show the parent of a compound that is named as a salt.

System: Danio rerio larvae (5 dpf)
Experiment: optomotor response to red moving lines, difference vs DMSO (percentage points (treated minus DMSO)); higher = more of the behaviour than the DMSO vehicle control
Settings: 10 µM; exposure time: 3 h pre-incubation + 3 h imaging
Procedure: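 5-dpf wild-type zebrafish larvae were imaged in 96-well plates. They were treated with 190 Tocris FDA-approved drugs at 10 µM (1 µl/ml DMSO) for 3 h before and 3 h during imaging at 28.5 °C, 48 larvae per drug. Automated image analysis gave % time moving and optomotor responses. Values are drug group mean minus DMSO vehicle mean (n=844), in percentage points, for 10 behaviours.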

Row | Compound | optomotor response to red moving lines
1 | CO[C@H]1/C=C/O[C@@]2(C)Oc3c(C)c(O)c4c(O)c(c5c(nc6cc(C)ccn65)c4c3C2=O)NC(=O)/C(C)=C\C=C\[C@H](C)[C@H](O)[C@@H](C)[C@@H](O)[C@@H](C)[C@H](OC(C)=O)[C@@H]1C [Rifaximin] | 0.313
2 | CCOc1nc2cccc(C(=O)O)c2n1Cc1ccc(-c2ccccc2-c2nnn[nH]2)cc1 [Candesartan] | 4.89
3 | CC(C)CN(C[C@@H](O)[C@H](Cc1ccccc1)NC(=O)O[C@H]1CO[C@H]2OCC[C@H]21)S(=O)(=O)c1ccc(N)cc1 [Darunavir] | 4.11
4 | CN(C)C(=N)NC(=N)N [Metformin hydrochloride] | 17.8
5 | Nc1ccn([C@@H]2O[C@H](CO)[C@@H](O)C2(F)F)c(=O)n1 [Gemcitabine hydrochloride] | 12.3
6 | Nc1nc2[nH]cc(CCc3ccc(C(=O)N[C@@H](CCC(=O)O)C(=O)O)cc3)c2c(=O)[nH]1 [Pemetrexed] | -7.22
7 | NC(=O)OCC(COC(N)=O)c1ccccc1 [Felbamate] | -9.28
8 | Cc1ccccc1C(=O)Nc1ccc(C(=O)N2CCCC(O)c3cc(Cl)ccc32)c(C)c1 (stereo not given) [Tolvaptan] | -7.01
9 | Cn1cnc([N+](=O)[O-])c1Sc1ncnc2[nH]cnc12 [Azathioprine] | 3.86
10 | CN(C)CC/C=C1/c2ccccc2COc2ccc(CC(=O)O)cc21 [Olopatadine hydrochloride] | 19
11 | CC(C)COCC(CN(Cc1ccccc1)c1ccccc1)N1CCCC1 (stereo not given) [Bepridil hydrochloride] | 3.6
12 | COc1ccccc1OCCNCC(O)COc1cccc2[nH]c3ccccc3c12 (stereo not given) [Carvedilol] | 1.15
13 | O=C(O)c1cc(/N=N/c2ccc(S(=O)(=O)Nc3ccccn3)cc2)ccc1O [Sulfasalazine] | 2.01
14 | Cc1ccc(O)c([C@H](CCN(C(C)C)C(C)C)c2ccccc2)c1 [Tolterodine L-tartrate] | -0.0985
15 | Nc1nc(F)nc2c1ncn2[C@@H]1O[C@H](CO)[C@@H](O)[C@@H]1O [Fludarabine] | -10.8
16 | CCc1ccc(CCOc2ccc(CC3SC(=O)NC3=O)cc2)nc1 (stereo not given) [Pioglitazone hydrochloride] | -7.97
17 | CCc1nc(N)nc(N)c1-c1ccc(Cl)cc1 [Pyrimethamine] | 8.52
18 | COCCCOc1cc(C[C@@H](C[C@H](N)[C@@H](O)C[C@H](C(=O)NCC(C)(C)C(N)=O)C(C)C)C(C)C)ccc1OC [Aliskiren hemifumarate] | 0.559
19 | CN1CC[C@@H](NC(=O)Nc2ccc(C#N)cc2)C[C@@H]1c1nc2ccccc2[nH]1 | -0.356
20 | OCCN(CCO)c1nc(N2CCCCC2)c2nc(N(CCO)CCO)nc(N3CCCCC3)c2n1 [Dipyridamole] | -6.85

Row | Compound | optomotor response to red moving lines
21 | CNC(=O)c1ccccc1Sc1ccc2c(/C=C/c3ccccn3)n[nH]c2c1 [Axitinib] | 1.5
22 | CC(C)(C#N)c1cc(Cn2cncn2)cc(C(C)(C)C#N)c1 [Anastrozole] | -3.51
23 | COc1ccc([C@@H]2Sc3ccccc3N(CCN(C)C)C(=O)[C@@H]2OC(C)=O)cc1 [Diltiazem hydrochloride] | -1.99
24 | COc1cc2nc(N3CCN(C(=O)C4COc5ccccc5O4)CC3)nc(N)c2cc1OC (stereo not given) [Doxazosin mesylate] | -7.06
25 | CCN(CC)CCNC(=O)c1c(C)[nH]c(/C=C2\C(=O)Nc3ccc(F)cc32)c1C [Sunitinib malate] | -0.697
26 | Clc1ccc(COC(Cn2ccnc2)c2ccc(Cl)cc2Cl)c(Cl)c1 (stereo not given) [Miconazole nitrate] | -8.36
27 | CC(=O)Oc1ccccc1C(=O)O [Aspirin] | 7.38
28 | CCCCC1=NC2(CCCC2)C(=O)N1Cc1ccc(-c2ccccc2-c2nnn[nH]2)cc1 [Irbesartan] | -7.57
29 | CCCc1nn(C)c2c(=O)[nH]c(-c3cc(S(=O)(=O)N4CCN(C)CC4)ccc3OCC)nc12 [Sildenafil citrate] | -6
30 | CS(=O)(=O)CCNCc1ccc(-c2ccc3ncnc(Nc4ccc(OCc5cccc(F)c5)c(Cl)c4)c3c2)o1 [Lapatinib] | 0.000688
31 | COc1cc(Nc2c(C#N)cnc3cc(OCCCN4CCN(C)CC4)c(OC)cc23)c(Cl)cc1Cl [Bosutinib] | 3.82
32 | O=C(O)C[C@H](O)C[C@H](O)/C=C/c1c(C2CC2)nc2ccccc2c1-c1ccc(F)cc1 [Pitavastatin calcium] | 3.56
33 | C#C[C@]1(O)CC[C@H]2[C@@H]3CCC4=CC(=O)CC[C@@H]4[C@H]3CC[C@@]21CC [Levonorgestrel] | 4.27
34 | C=CC(=O)N1CCC[C@@H](n2nc(-c3ccc(Oc4ccccc4)cc3)c3c(N)ncnc32)C1 [Ibrutinib] | -1.62
35 | CC(CCc1ccc(O)cc1)NCCc1ccc(O)c(O)c1 (stereo not given) [Dobutamine hydrochloride] | 5.06
36 | CN(CCOc1ccc(NS(C)(=O)=O)cc1)CCc1ccc(NS(C)(=O)=O)cc1 [Dofetilide] | -14.2
37 | CCOC(=O)[C@H](CCc1ccccc1)N[C@H]1CCc2ccccc2N(CC(=O)O)C1=O [Benazepril hydrochloride] | 13
38 | CCN(Cc1ccncc1)C(=O)C(CO)c1ccccc1 (stereo not given) [Tropicamide] | 1.4
39 | Cc1nnc(C(C)C)n1C1C[C@H]2CC[C@@H](C1)N2CC[C@H](NC(=O)C1CCC(F)(F)CC1)c1ccccc1 (stereo in doubt) [Maraviroc] | -6.34
40 | CCCCCCCCc1ccc(CCC(N)(CO)CO)cc1 | 2.93
